In all, about 33,000 sequences were measured (“E-score (-0.5 to 0.5)”: median about -0.0034, highest 2% from about 0.25 on). The sample holds the highest values, similar sequences and a random draw of the others, so the mix is not that of the screen.
Target: T1, Yap3 (UniProt P38749)
T1 sequence: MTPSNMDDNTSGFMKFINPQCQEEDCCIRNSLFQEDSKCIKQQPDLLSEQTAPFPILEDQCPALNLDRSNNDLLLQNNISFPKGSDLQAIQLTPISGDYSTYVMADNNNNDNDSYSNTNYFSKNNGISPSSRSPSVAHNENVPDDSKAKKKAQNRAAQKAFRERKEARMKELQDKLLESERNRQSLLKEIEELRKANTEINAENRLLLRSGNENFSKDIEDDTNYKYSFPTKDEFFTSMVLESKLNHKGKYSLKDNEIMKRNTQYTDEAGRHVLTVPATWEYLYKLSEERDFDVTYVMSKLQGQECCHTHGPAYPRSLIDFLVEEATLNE
Assay: PBM E-score (8-mer binding enrichment) (E-score (-0.5 to 0.5)); higher = stronger / more preferred TF binding
Conditions: protein concentration: 100 nM; construct: GST-full length
How it was run: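 For each ungapped eight-base word taken together with its reverse complement, the Universal PBM Analysis Suite assigned an E-score. Binding data came from GST-tagged yeast transcription factors, applied at about 100-200 nM, on universal all-10-mer Agilent arrays made double-stranded by primer extension. Fluorescent anti-GST marked bound protein, and scans were normalised with masliner.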

Sequence	PBM E-score
ATTACGAG	0.228
GGCTGGGA	-0.103
AGTATATC	0.0292
ACTATTAT	0.123
CATGCTTC	-0.024
AACAATAA	0.179
AATATAAA	0.282
AACTAATA	0.342
ATATATGA	0.185
CTAGTATC	0.0604
GATAGAAA	0.187
CAATGAAA	0.077
AATATTCC	0.281
ATAATCAT	0.344
AGACGTCA	-0.0966
CAAGGGAC	-0.0565
AAACGTAT	0.145
CGAGTACG	-0.147
AATCGCGT	0.156
ATTCATTA	0.174
GCAACATA	0.0566
ATATCAAT	0.268
CAAACTCC	-0.0365
AATGAGAG	-0.0586
ACCAGGAG	-0.207

Sequence	PBM E-score
ACGATTAA	0.0578
AACAATTA	0.323
CAATGCTG	-0.114
AGTGGTAC	0.0484
AGTCGACA	0.0995
CATTCAAC	-0.065
ACTGTAAC	0.0996
AGTAAATA	0.26
TATTAAAA	0.217
CTTGTATA	0.127
TAATAGTA	0.142
CGTCCCTA	-0.206
AACTAGCT	-0.0564
ACTAATAT	0.301
ATCTAAGG	0.0735
AACATCTC	0.08
AAAATATA	0.19
GCTTGGAC	-0.0766
GCATTCAA	0.0939
GTTTCATA	0.0741
GACTCGTA	-0.126
CACATGTA	0.109
TATCAAAA	0.23
ATGATTTA	0.202
GACTGAGC	-0.255

Sequence	PBM E-score
AAGAGCCG	-0.0966
ATTATGTA	0.267
ATGTGTTA	0.2
ATTAGTCC	0.207
ATATTACA	0.226
CTATGGAG	-0.0464
CCAGTGTC	-0.1
AGGGGCAA	0.0575
ACTACGAA	0.099
CTCCGTGA	-0.0971
ATTAGATC	0.0781
CTATCAAA	0.155
GAGGCATC	-0.206
GATGCGAA	0.057
ACTAATTC	0.178
GCGCGCGA	0.121
CCTAATCC	0.0254
CTTTATTA	0.199
AAAAGGGG	-0.187
CATTTATA	0.215
ATGTAAGA	0.277
AATGGCTA	0.169
CACATACA	-0.0173
ACAAGCGC	0.0537
CCGTGAAG	-0.167

Sequence	PBM E-score
ATTATGAA	0.261
CGTGACAG	-0.154
AACGGAAG	0.2
ACGGAAAA	0.107
CCACATAC	0.249
CGACCAAA	0.174
GACGCGCC	-0.119
AAACCTCG	-0.132
AAAATACT	0.0626
AAACGGAC	-0.155
CTCAGTTA	-0.0635
GTAAATTA	0.223
CCAATTTA	0.258
GAAATTAA	0.342
CGACTACA	0.0886
CTAAGCAA	-0.0294
CAAATCTC	0.0919
CCCACCAA	0.0694
CAAGCTAA	-0.0766
TTAAACAA	-0.026
CATAATTA	0.316
TAAAAACA	0.246
TAATCCAA	0.24
CAAGGATG	-0.0177
CGAGAGGC	-0.258

Sequence	PBM E-score
AATATGGA	0.123
AGTAAAAA	0.208
ATTGGTTG	0.118
GTAATTTA	0.238
GCATGACC	-0.158
ATAATTAT	0.302
TAATGTAA	0.312
ATTCACAG	0.0188
CCAACCGG	-0.193
ACTGAAAC	0.27
ACAAGTTA	0.16
TAATCAAA	0.285
ACTATTTC	0.224
CCTTTGTA	-0.135
GATATGGA	0.263
ATCGTTTA	0.135
AGTAATAT	0.295
ATATTAAC	0.274
GATTAATA	0.367
GTAATAAA	0.266
ATTACGCC	0.0197
ATGGTATC	0.175
TAATACAA	0.279
CTAATTAA	0.135
ATCAGCTC	0.00619

Sequence	PBM E-score
ATAAAACG	0.206
ATTACCAA	0.271
GATTAATC	0.117
GAAGTCGA	0.0787
AGCATATA	0.0558
AATTAATG	0.29
TAATTATA	0.285
ATATATTA	0.32
ACCAATAT	0.254
GTAATTCA	0.177
GCATTGTA	-0.0355
AGCACGCC	-0.157
ACGTCTCT	-0.138
AGTTTGCC	0.175
TAGGTAGA	0.076
AACATTAC	0.149
CTTTATGC	0.109
TAGATGAA	0.082
CTGAGGAA	-0.0654
CCAGTCTC	-0.22
GAAAATTA	0.207
CGATATCC	0.146
CGAAGGTA	0.00763
CCACTTAC	0.257
ATAGGGCC	-0.174

Sequence	PBM E-score
AAGTCGCG	0.146
GAGGGATC	-0.253
ACATGTAA	0.184
CGCAGGTA	-0.116
AGCGCTTA	0.0641
CAACATAC	0.0807
AAAATAAA	0.204
AAAGCTGT	0.15
CCAATTAG	0.177
ATAATGGA	0.188
GGAAATTA	0.332
CGAGTGTA	-0.0629
ATAATTAG	0.347
CTCTATTA	0.0839
TAATAATA	0.373
TAAGTAGA	0.109
GATGACAA	0.264
AACTGGAC	0.0415
AAACATAG	-0.0382
CAATTATC	0.273
ACATGGCA	-0.0266
AAGTTGCC	-0.0508

Source: the supplement of paper PMC3334620
